Source: PubChem
INS-1E GSIS act = GLuc luminescence reporter in INS-1E cells, primary screen for activators of glucose-dependent secretion of insulin; INS-1E GLuc reporter insulin secretion, 2-3 h; activation, % at 16.6 µM; 370,000 tested, 0.61% active;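 active = lowest replicate activation of at least 40%, so every replicate reaches that level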;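 note: 0% = median of neutral control wells and 100% = median of IBMX positive control wells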
dFosB activator = activators of delta FosB homodimer, primary screen, biochemical, fluorescence polarization, TAMRA-CDK5 oligo, single point; Protein FosB (Mus musculus), P13346; purified delta FosB; percent of positive-control signal above neutral wells; activation, % at 25 µM; 340,000 tested, 0.99% active; AID 493131, 2011;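 active = mean activation above about 17%, with every replicate also reaching it, limit read from the data, passing the limit was not always enough; inconclusive = only one of the two conditions met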
RAD52 inh = RAD52 DNA annealing inhibitors, primary screen, biochemical, FRET, single point, set 2. recombinant RAD52 DNA annealing, FRET fluorescence. AID 651710, 2012. inhibition, % at 18.7 µM. DNA repair protein RAD52 homolog (Homo sapiens), P43351. 360,000 tested, 0.46% active;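 active = every replicate showing at least 50% inhibition; inconclusive = mean inhibition at least 50% but not in every replicate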
AF4-AF9 inh = inhibitors of AF4 peptide binding to AF9, primary screen, biochemical, AlphaScreen, biotin-AF4 peptide, FLAG-AF9, single point; 350,000 tested, 0.47% active; AID 651704, 2012; inhibition, % at 10 µM; Protein AF-9 (Homo sapiens), P42568;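 active = every replicate reaching a set inhibition limit, whatever the replicate mean, cut at about 25% in these data; inconclusive = mean inhibition reaches that limit but some replicates miss it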;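 note: 0% = plate neutral control median and 100% = total signal loss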
Target sequence (P42568 whole entry, looked up): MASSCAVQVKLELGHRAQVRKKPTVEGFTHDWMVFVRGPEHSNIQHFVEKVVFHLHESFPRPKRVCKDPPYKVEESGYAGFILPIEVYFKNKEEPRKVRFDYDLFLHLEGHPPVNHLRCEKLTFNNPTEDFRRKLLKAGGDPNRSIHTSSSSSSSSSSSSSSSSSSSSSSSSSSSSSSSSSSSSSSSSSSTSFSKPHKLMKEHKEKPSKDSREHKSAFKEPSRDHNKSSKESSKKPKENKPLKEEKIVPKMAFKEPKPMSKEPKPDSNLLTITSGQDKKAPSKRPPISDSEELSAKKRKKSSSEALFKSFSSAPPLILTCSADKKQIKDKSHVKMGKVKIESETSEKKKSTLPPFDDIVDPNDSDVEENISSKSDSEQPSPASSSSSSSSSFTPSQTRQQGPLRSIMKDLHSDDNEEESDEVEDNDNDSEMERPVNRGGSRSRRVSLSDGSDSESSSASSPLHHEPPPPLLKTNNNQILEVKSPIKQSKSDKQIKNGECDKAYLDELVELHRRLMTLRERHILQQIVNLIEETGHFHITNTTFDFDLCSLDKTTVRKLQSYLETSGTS
DENV2 CPE rescue = inhibitors of DENV2 cytopathic effect, primary screen, cell-based, plate reader, single concentration | DENV2-infected cells, cytopathic effect rescue | CPE inhibition, % at 9.99 µM | 350,000 tested, 1.7% active; in the data active = CPE inhibition above about 20%, passing the limit was not always enough; inconclusive = no clear call, values can overlap the other calls; tested in BHK-21 cells;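 note: 0% = median of neutral control wells and 100% = median of positive control wells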
RAD54 branch = inhibitors of human RAD54 branch migration, primary screen, biochemical, fluorescence, single point. RAD54 Holliday junction branch migration, FAM/BHQ fluorescence. inhibition, % at 10.4 µM. 360,000 tested, 0.14% active;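 active = mean normalized replicate activity at least 40 and at least half of replicates scoring 40 or more; inconclusive = only one of the two criteria met; inactive = mean below 40 and under half of replicates reaching 40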;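 note: 0% = median of neutral control wells and 100% = median of positive control wells; inhibitors cause a drop in the FAM fluorescence signal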
Starred values were filed as active, the others as inactive; ? = inconclusive; . = no result shown; ! = not confirmed by another sample. Hits are enriched below; roughly 3.1% of the tested compounds scored in any of these assays.

SMILES | INS-1E GSIS act | dFosB activator | RAD52 inh | AF4-AF9 inh | DENV2 CPE rescue | RAD54 branch
C[C@@H]1CN([C@@H](C)CO)C(=O)c2cccc(NC(=O)C3CC3)c2O[C@H]1CN(C)S(=O)(=O)c1cn(C)cn1 | 21 | . | -5 | -1 | 3 | -1
CCOC(=O)[C@]12CCCC=C1N(Cc1cccc3ccccc13)C(=O)[C@H](CC(=O)NCc1ccccc1)C2 | -15 | . | 1 | -4 | 2 | .
COc1cccc(C(=O)Nc2ccc3c(c2)OC[C@@H](C)NC[C@@H](C)[C@H](OC)CN(C)C3=O)c1 | -1 | . | -4 | -3 | 22* | -2
COc1ccc2c3c(n(C)c2c1)[C@@H](CO)N(C(=O)C1CCCC1)CC31CCN(Cc2cccc(F)c2)CC1 | -29 | . | 20 | 38* | -2 | .
COc1ccc(S(=O)(=O)N(C)C[C@H]2Oc3ccc(NC(=O)C4CCCCC4)cc3C(=O)N([C@@H](C)CO)C[C@@H]2C)cc1 | -6 | . | 1 | -3 | 0 | 4
COc1ccc(-c2csc(N(CCCN(C)C)C(=O)c3ccccc3C)n2)cc1 | -14 | -8 | 48 | 31* | -7 | 11
O=c1c2ccccc2nc(-c2ccco2)n1/N=C/c1ccccc1O | 69* | -7 | . | . | . | -8
O=C(c1cnccn1)N1CC(=O)N2[C@@H](CO)[C@H](c3ccc(-c4ccccc4)cc3)[C@@H]2C1 | 9 | . | -2 | -5 | 18 | .
O=C(Cn1cnc2c(OCc3ccccc3)ncnc21)N[C@H](CO)Cc1cc2ccccc2[nH]1 | 49* | -7 | -5 | -2 | 8 | -4
CS(=O)(=O)Nc1ccc2c(c1)[C@@H]1C[C@H](CC(=O)NC3CCCC3)O[C@H](CO)[C@@H]1O2 | 12 | . | -1 | -2 | 1 | 4
C[C@H]1CCCCO[C@H](CN(C)S(=O)(=O)c2ccccc2)[C@@H](C)CN([C@@H](C)CO)C(=O)c2cc(N(C)C)ccc2O1 | -1 | . | 20 | 12 | -11 | -3
Cc1cccc(-c2cccc3[nH]c4c(c23)CCN2C(=O)[C@H]3[C@H](C)ON(C)[C@H]3C[C@@H]42)c1 | 9 | . | -101 | . | -5 | .
COc1ccc(Cl)c2sc(N3CCN(C(=O)c4ccco4)CC3)nc12 | 18 | -17 | 2 | 1 | 104* | .
COC(=O)c1ccc(N2C(c3cc(OC)cc(OC)c3)=Cc3ccc(OC)cc3C2CC(=O)c2ccco2)cc1 (stereo not drawn) | -4 | . | -10 | 2 | 31* | .
O=C(CSc1ccccn1)N/N=C/c1cccc([N+](=O)[O-])c1 | -6 | -3 | -16 | 6 | 46* | -1
C[C@@H]1CN([C@H](C)CO)S(=O)(=O)c2ccc(C#Cc3ccc(F)cc3)cc2O[C@H]1CN(C)C | -14 | . | 35 | 11 | -13 | 7
CC(C)NC(=O)N(C)C[C@H]1Oc2c(NS(=O)(=O)c3ccc(Cl)cc3)cccc2C(=O)N([C@H](C)CO)C[C@H]1C | 4 | . | -1 | 5 | 7 | 2
CO[C@@H]1CN(C)C(=O)c2ccc(NC(=O)Nc3cccc(F)c3)cc2OC[C@@H](C)N(C(C)=O)C[C@H]1C | -8 | . | -16 | 1 | 109* | 1
COc1ccccc1-c1ccc([C@H]2[C@H](C#N)N(C(=O)C3CC3)[C@H]2CO)cc1 | 7 | . | -9 | -1 | -3 | 2
CCC(=O)N[C@@H]1CC[C@@H](CC(=O)OC)O[C@H]1CO | -11 | . | -6 | 1 | -7 | 0
CC(C)C[C@H](NC(=O)c1nc[nH]c1C(=O)NC1CCN(C(=O)OC(C)(C)C)CC1)C(=O)OC(C)(C)C | 346* | 4 | -9 | 7 | 50* | 2
O=C(NCC1CC1)c1onc(CSc2ccc(F)c(F)c2)c1C(=O)NCC1CC1 | -13 | -9 | -10 | 0 | 64* | 0
COc1ccc2c3c([nH]c2c1)[C@H](CO)N(C(=O)c1cnccn1)CC31CCN(S(C)(=O)=O)CC1 | 21 | . | 11 | -4 | 68* | .
COc1ccc(S(=O)(=O)NC(N)=NCCc2ccc(OC)c(OC)c2)cc1C | 10 | -2 | -3 | 1 | -12 | .
CCCCCCSc1cc(-c2nc3cnccn3c2NCCCC)ccc1OC | 108* | -3 | -25 | . | . | -13
SMILES | INS-1E GSIS act | dFosB activator | RAD52 inh | AF4-AF9 inh | DENV2 CPE rescue | RAD54 branch
O=S(=O)(c1cccc(Cl)c1)N1[C@@H]2CNC[C@H]1C2c1ccc(-c2cccc(F)c2)cc1 (stereo partly drawn) | -1 | . | 54*! | 0 | 1 | .
CCNC(=O)C[C@H]1CC[C@H]2[C@H](COc3ccc(NS(=O)(=O)c4ccccc4C)cc3C(=O)N2C)O1 | 3 | . | -1 | -2 | 6 | -7
Cc1ccc(S(=O)(=O)N2C[C@@H](O)COC[C@H]3O[C@H](CC(=O)NCC4CCCCC4)CC[C@@H]32)cc1 | -10 | . | 82* | 30* | 9 | -2
CC1(C)c2[nH]c3ccccc3c2C[C@@H]2C(=O)N(Cc3ccc(F)cc3)C(=O)N21 | -15 | -7 | -8 | 4 | -15 | 7
CC1CCC(CN2C(Nc3ccccc3)=NC[C@@H]2C)CC1 (stereo partly drawn) | 6 | 3 | -5 | -2 | 40* | 1
Cc1ccc(-c2ccc(C3[C@@H]4CN(S(=O)(=O)c5cccc(C)c5)C[C@H]3N4)cc2)cc1 (stereo partly drawn) | . | . | 98* | -3 | 3 | .
C[C@@H]1CCCCO[C@@H](CN(C)C(=O)c2ccccc2)[C@H](C)CN([C@@H](C)CO)C(=O)c2cc(NC(=O)Nc3ccc(F)cc3)ccc2O1 | -7 | . | 4 | -9 | 9 | 9
O=C(Nc1ccccc1)N1CCCCN2[C@H](CO)[C@H](c3ccc(-c4ccccc4F)cc3)[C@@H]2C1 | -12 | . | -5 | -1 | -8 | 12
COCC(=O)Nc1ccc2c(c1)C(=O)N(C)C[C@H](OC)[C@H](C)CN(Cc1ccccc1OC)[C@@H](C)CO2 | 5 | . | -3 | 4 | -1 | -7
COCCNc1nc(NC(C)C)nc2ccsc12 | 82* | . | -15 | 2 | -11 | -7
COc1ccc(CN2C[C@H](O)COC[C@H]3O[C@H](CC(=O)NCc4ccncn4)CC[C@@H]32)cc1 | 25 | . | 0 | -2 | 21* | 1
CCOC(=O)C1CCN(C2=NC(=O)/C(=C/c3ccc(OC)c(OC)c3)S2)CC1 | 11 | 5 | 13 | 2 | 2 | 8
C[C@@H]1CN([C@H](C)CO)C(=O)c2cccc(NC(=O)Nc3ccccc3)c2O[C@@H]1CN(C)C | 8 | . | 11 | -2 | 16 | 2
